Source: PubChem (National Center for Advancing Translational Sciences (NCATS))
Rows were chosen to be rich in hits. Some 3.3% of all compounds tested hit in one or more screens of this group.
Sm TGR inh = qHTS Assay for the Inhibitors of Schistosoma Mansoni Peroxiredoxins. AID 485364, 2010. 360,000 compounds, 3% hits. purified TGR, DTNB reduction, TNB absorbance 405 nm. Potency, µM (top dose mostly 114 µM), for inactives: top-dose activity change, negative = inhibition, actives largely listed as inhibitors. Schistosoma mansoni thioredoxin glutathione reductase (TGR), Q962Y6; note: % is set by controls: 0 for no effect and ±100 for the full control effect; nearly all actives have a fitted effect of over 60% in size
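TGR 20 nM + NADPH 100 uM (dispensed conc.), cpd preinc 15 min RT; start with NADPH (500 uM addition) then DTNB (15 mM addition). Kinetic TNB absorbance, 405 nm filter. Four-parameter Hill fit across titration.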
SARS PLpro yeast = qHTS of Yeast-based Assay for SARS-CoV PLP. S. cerevisiae expressing SARS-CoV PLpro, growth rescue. 330,000 compounds, 0.19% hits. Potency, µM (titrated, usually from 32.9 µM), inactives show at the top dose activity, positive = growth rescue, usual class: activators; calls by dose curve; note: 0% is about no effect; nearly all actives have a fitted effect of over 55% in size
RE007 growth inh = qHTS Assay for Inhibitors of the HIV-1 protein Vpr. S. pombe RE007 Vpr strain, BacTiter-Glo ATP luminescence, 24 h. Potency, µM (doses to about 92.2 µM), for the others: top-dose activity change, negative = less growth, most hits filed as inhibitors. 360,000 compounds, 0.21% hits. AID 651644, 2012; active = well fitted falling curve with a large enough effect; inconclusive = small, poorly fitted or top-dose-only effect; inactive = no such curve, though single readings can be large or run the other way; note: % is set by controls: 0 for no effect and ±100 for the full control effect; nearly all actives have a fitted effect of over 50% in size
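Fission yeast strain RE007, carrying one chromosomally integrated HIV-1 vpr copy, was seeded at OD 0.01 in PMG+AL medium with 23 nL pinned compound. After 24 h at 30 °C and 99% humidity, viability was read by BacTiter-Glo luminescence.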
NS1 inh = qHTS Assay for Inhibitors of Influenza NS1 Protein Function; 270,000 compounds, 0.4% hits; Potency, µM (highest dose often 46.1 µM), for inactives: top-dose activity, positive = more growth; calls by dose curve; note: actives are rising curves; nearly all actives have a fitted effect of over 50% in size
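Recovery from NS1-induced slow growth read by OD600 in budding yeast switched to galactose assay medium (pH 6.0, -URA) at 1:100 dilution. Compound 23 nl per well; the matching strain lacking NS1 serves as control.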
LmPK inh = qHTS Assay for Inhibitors of Leishmania Mexicana Pyruvate Kinase (LmPK) | Q27686 | purified LmPK, Kinase-Glo ATP luminescence, 1 h | Potency, µM (top dose mostly 57.5 µM), without a hit: at the highest dose activity change, negative = inhibition, usual class: inhibitors | 290,000 compounds, 0.37% hits; note: % is set by controls: 0 for no effect and ±100 for the full control effect
Target sequence (Q27686 whole entry, looked up): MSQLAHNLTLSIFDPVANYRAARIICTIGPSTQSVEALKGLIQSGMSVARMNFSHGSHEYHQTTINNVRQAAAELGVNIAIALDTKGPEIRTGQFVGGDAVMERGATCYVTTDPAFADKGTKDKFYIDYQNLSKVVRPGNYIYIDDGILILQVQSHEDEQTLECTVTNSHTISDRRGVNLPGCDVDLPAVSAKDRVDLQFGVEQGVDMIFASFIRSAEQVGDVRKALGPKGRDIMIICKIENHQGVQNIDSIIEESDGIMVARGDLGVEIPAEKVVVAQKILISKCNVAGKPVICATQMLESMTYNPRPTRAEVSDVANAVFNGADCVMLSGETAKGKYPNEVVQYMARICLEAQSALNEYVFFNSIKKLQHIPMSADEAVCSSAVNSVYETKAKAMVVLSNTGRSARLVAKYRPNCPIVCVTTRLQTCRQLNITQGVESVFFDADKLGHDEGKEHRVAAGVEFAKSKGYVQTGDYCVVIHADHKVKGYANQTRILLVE
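ATP generated from ADP (0.1 mM) and PEP (0.5 mM) by 0.1 nM LmPK over 1 h at room temperature (pH 7.2 imidazole buffer) was detected by coupled luciferase luminescence. Values were normalized to uninhibited and no-enzyme wells.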
Tb PYK inh = qHTS of Trypanosoma Brucei Inhibitors. AID 624173, 2012. Potency, µM (titrated, usually from 76.8 µM), for the others: at the highest dose activity, negative = inhibition, usual class: inhibitors. TbPYK enzyme, Kinase-Glo Plus ATP luminescence, 45 min. 410,000 compounds, 0.12% hits. pyruvate kinase (Trypanosoma brucei), Q57TT1; note: % is set by controls: 0 for no effect and ±100 for the full control effect; nearly all actives have a fitted effect of over 50% in size
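Luminescence from Kinase-Glo Plus, added after a 45-minute room-temperature reaction, served as the end-point read-out. The enzyme and substrate were preincubated with compound before ADP (130 uM final) initiated turnover. Concentration-effect curves came from normalized qHTS data.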
* marks the source's active call; other numbers are inactive results; ? = inconclusive; nt = not tested or not shown; [ ] = another dose, or the depositor's remark. Unless noted, calls come from the whole dose curve; as a rule, active = well fitted curve in the direction sought with a large enough effect; inconclusive = small, poorly fitted or top-dose-only effect, or another doubt; inactive = no such curve, though single readings can be large; an effect the other way counts as inactive or inconclusive. Potency is the fitted concentration of half-maximal effect.

SMILES	Sm TGR inh	SARS PLpro yeast	RE007 growth inh	NS1 inh	LmPK inh	Tb PYK inh
O=S(=O)(c1ccccc1)N1CN2CN(C1)CN(S(=O)(=O)c1ccccc1)C2	nt	nt	nt	3%	nt	nt
Nc1ccc(Oc2ncccn2)cc1	35µM*	0%	-11%	7%	-2%	-6%
CN1CCN(c2ncc3nc(-c4ccc(Cl)cc4)c(=O)n(CCC#N)c3n2)CC1	nt	nt	nt	nt	nt	-2%
C=CCOC(=O)c1cc(-c2ccc(/C=C3\C(=O)NC(=O)C(C#N)=C3C)o2)ccc1Cl	7.9µM*	3%	40µM*	-2%	13%	-11%
O=C(C1=C(O)C(=O)N(Cc2ccco2)C1c1cccnc1)c1cc2ccccc2o1 (stereo unspecified)	25µM*	16%	3%	2%	5%	-17%
Cc1nn(Cc2ccccc2)c(C)c1C=C1C(=O)NC(=S)NC1=O	7.9µM*	17%	20%	15%	1%	?
COC(=O)c1ccc(O)cc1	9%	0%	-7%	0%	-11%	10%
O=C(CCS(=O)(=O)c1ccc(Br)cc1)Nc1ccccn1	3.2µM*	7%	-3%	-3%	-2%	-3%
CC1=C(C(=O)OCCCBr)C(c2ccc3c(c2)OCO3)NC(=O)N1 (stereo unspecified)	25µM*	1%	-3%	22%	3%	-14%
Cc1ccc2nc(-c3cccs3)c(Nc3c(C)cccc3C)n2c1	4%	nt	nt	nt	nt	-3%
CCOC(=O)Nc1ccc(S(=O)(=O)Nc2cc(C)on2)cc1	-13%	1%	1%	1%	-2%	-2%
CSc1ncc(C(=O)NCc2ccc(F)cc2)c(-c2ccccc2)n1	-2%	nt	nt	nt	nt	3%
COc1cccc(C2=NO[C@@H]3C(=O)N(c4ccc5c(c4)OCCO5)C(=O)[C@H]23)c1OC	40µM*	-2%	0%	-45%	1%	1%
O=C(Nc1nccs1)C1CC(=O)N(Cc2ccco2)C1 (stereo unspecified)	10µM*	3%	5%	nt	4%	1%
O=C(CCS(=O)(=O)c1ccc(Br)cc1)NCCc1ccccc1	50µM*	-1%	21%	0%	-8%	-2%
Cc1cccc(C(=O)NCCc2nc3ccccc3n2CCC(C)C)c1	3%	nt	nt	nt	nt	4%
Cc1cccc(-c2nc(CS(=O)CC(=O)NCCc3ccc(Cl)cc3)c(C)o2)c1 (stereo unspecified)	?	3%	-6%	3%	-1%	4%
Cc1cc(C)cc(N2C(=O)CSC23C(=O)N(CC(=O)NC2CCCCC2)c2ccccc23)c1 (stereo unspecified)	-7%	nt	nt	nt	nt	2%
O=C(O)c1ccc(/C=N\N=C2c3ccccc3-c3ccccc32)cc1	nt	nt	nt	-25%	nt	nt
Cc1cccc(NC(=O)CSc2nc(=O)n(CCN3CCOCC3)c3c2CCC3)c1C	9%	nt	nt	nt	nt	-3%
CCOc1ccc(OCC(=O)NCCS(=O)(=O)N2CCN(c3ccccc3F)CC2)cc1	3%	nt	nt	nt	nt	-2%
CC(=O)Oc1ccc(C2(c3ccc(OC(C)=O)cc3)Oc3ccccc3NC2=O)cc1	nt	nt	nt	nt	nt	-5%
COc1ccc(C2C(C(=O)OC(C)C)=C(C)N=c3s/c(=C\c4cccs4)c(=O)n32)cc1 (stereo unspecified)	-7%	?	0%	11%	0%	2%
CN(C)CC(CN(C)C)c1ccccn1	nt	nt	nt	-3%	nt	nt
CCOC(=O)/C(=C/c1ccccc1)NC(=O)c1ccco1	14%	20%	-4%	15%	1%	-6%
SMILES	Sm TGR inh	SARS PLpro yeast	RE007 growth inh	NS1 inh	LmPK inh	Tb PYK inh
CC(C)NC(=S)NNc1ncnc2sc3c(c12)CC(C)(C)OC3	nt	nt	-2%	nt	nt	-20%
CCOC(=O)/C(=N/Nc1ccccc1OC)N1CCCc2ccccc21	40µM*	-1%	5%	-1%	-2%	-12%
NC(N)=NS(=O)(=O)c1ccc(NC(=S)NC(=O)c2ccccc2)cc1	16µM*	-4%	-4%	0%	0%	-9%
Clc1ncc(CN2CCN(Cc3ccccc3)CC2)s1	?	7%	5%	6%	-4%	14%
Fc1ccc(N=c2ssnc2Cl)c(F)c1	-28%	-3%	-14%	nt	-26%	14µM*
CCN1CCN(Cc2c(O)ccc3c2O/C(=C\c2ccccc2)C3=O)CC1	45µM*	13%	-25%	17%	-19%	3%
CC(NC(=O)Nc1ccc([N+](=O)[O-])cc1)C(c1ccccc1)N1CCOCC1 (stereo unspecified)	28µM*	0%	5%	nt	5%	-3%
Cc1cccc(N=C2NC(=O)/C(=C/C=C/c3ccco3)S2)c1C	10µM*	-9%	-27%	23%	-2%	-17%
CN1C(=O)/C(=C\c2ccc(N3CCCCC3)o2)C(=O)NC1=S	?	1%	-14%	10%	-18%	-7%
O=C(O)CCSCc1ccccc1	nt	nt	nt	3%	nt	nt
O=c1c(Br)c(N2CCCC2)cnn1-c1ccccc1	1%	15%	6%	1%	-1%	-4%
COc1cc2[nH]c(=S)nc(NCCc3ccc(S(N)(=O)=O)cc3)c2cc1OC	14µM*	2%	-7%	nt	0%	3%
C/C(=N/NC(=O)c1cccs1)c1c(C)[nH]n(-c2nc3ccccc3s2)c1=O	-6%	-68%	?	29%	20µM*	?
Cc1ccc(C(=O)Nc2ccc(S(=O)(=O)NCc3ccco3)cc2)cc1	50µM*	-1%	14%	-4%	10%	-3%
Cc1ccc(C2CC2C(=O)NNC(=S)Nc2cccc(Cl)c2)cc1 (stereo unspecified)	-1%	14µM*	9%	-26%	2%	-1%
CC1CCN(C(=O)/C(=C\c2ccco2)NC(=O)c2ccccc2)CC1	-35%	2%	5%	15%	2%	-2%
CCCc1cc(=O)oc2c(CN3CCN(C)CC3)c(O)c(Cl)cc12	?	6%	-1%	4%	7%	-1%
C/C(=N/OC(=O)c1ccc(C)cc1)c1cccs1	-1%	-20%	?	-59%	10µM*	?
CCNc1ccccc(C(=O)/C=C/c2ccc3c(c2)OCO3)c1=O	2.5µM*	-12%	-17%	-2%	-3%	-18%
